# Bioassay records as filed in PubChem BioAssay.
# This is a sample that favours compounds with a hit; in the whole collection about 11% have one here.
# HPGD block: blocks human HPGD enzyme activity; P15428; purified HPGD, NADH fluorescence kinetic, PGE2 substrate; Potency, µM, inactives show top-dose activity change, negative = inhibition, hits mostly inhibitors; actives 4.3% (n = 150,000); AID 894; active means well fitted inhibition curve with a large enough effect, not every such curve was filed as active; inconclusive means small, poorly fitted or top-dose-only effect, or another doubt; inactive means no such curve, though single readings can be large or run the other way; further: potency means the concentration at half of the fitted maximal effect
#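 NADH formation kinetics: reaction with 30 uM PGE2 and 1 mM NAD+ (final), 20 nM enzyme, Tris-HCl pH 8 with Tween 20, after 15 min compound preincubation at room temperature. Fluorescence change, last versus first of five reads.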
# PNC assembly inh: perinucleolar compartment assembly inhibition | PC3M PTB-GFP, PNC prevalence imaging, 16 h; hits give low values | activity change (PNC), negative = inhibition, % at 10 µM | actives 3.1% (n = 140,000) | AID 2417;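 active means readout at or below -70, meaning at least 70% loss of cells showing the perinucleolar compartment, a nuclear body marking cancer cells; inconclusive means readout between -30 and a set limit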;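 further: plate controls were DMSO wells for no effect and camptothecin positive control wells for full effect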
#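 Read-out is percentage of cells bearing a perinucleolar compartment, from automated 20x imaging of fixed, Hoechst-stained PC3M PTB-GFP cells. Cells were seeded 4 h, then exposed 16 h to compound (23 nl of library stock) in duplicate plates.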
# IMPase inh: IMPase inhibition in cells; P97697; CHO-M1 cells, IP1 accumulation, HTRF TR-FRET ratio; inhibition (IP1 accumulation), % at 46.1 µM; 120,000 tested, under 10 active; active means well fitted curve in the direction sought with a large enough effect in the signal ratio, not every such curve was filed as active; inconclusive means small, poorly fitted or top-dose-only effect, or a change in a side signal; inactive means no such curve, though single readings can be large or run the other way; the % refers to the signal ratio;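 further: cells stimulated with carbachol in lithium chloride buffer; plate controls were DMSO basal wells for no effect and reference inhibitor wells for full effect; higher means more IMPase inhibition seen as more IP1 and lower FRET ratio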
#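 Measured: the HTRF emission ratio (665/620 nm) plus the 620 nm donor channel, each fitted to the Hill equation to give AC50. Cells were CHO-M1 given compounds up to 46 uM and a 30 min carbachol stimulation at 37C.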
# ALDH1A1 inh: blocks purified human ALDH1A1 activity. P00352. Purified ALDH1A1, NADH fluorescence, propionaldehyde substrate. Potency, µM (doses to about 75.3 µM), inactives show at the highest dose activity, negative = inhibition, actives largely listed as inhibitors. actives 7.3% (n = 220,000); active means well fitted inhibition curve with a large enough effect, not every such curve was filed as active; inconclusive means small, poorly fitted or top-dose-only effect, or another doubt; inactive means no such curve, though single readings can be large or run the other way;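 further: potency means the concentration at half of the fitted maximal effect; plate controls were no enzyme wells and a reference inhibitor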
# Target sequence (P00352 whole entry, looked up): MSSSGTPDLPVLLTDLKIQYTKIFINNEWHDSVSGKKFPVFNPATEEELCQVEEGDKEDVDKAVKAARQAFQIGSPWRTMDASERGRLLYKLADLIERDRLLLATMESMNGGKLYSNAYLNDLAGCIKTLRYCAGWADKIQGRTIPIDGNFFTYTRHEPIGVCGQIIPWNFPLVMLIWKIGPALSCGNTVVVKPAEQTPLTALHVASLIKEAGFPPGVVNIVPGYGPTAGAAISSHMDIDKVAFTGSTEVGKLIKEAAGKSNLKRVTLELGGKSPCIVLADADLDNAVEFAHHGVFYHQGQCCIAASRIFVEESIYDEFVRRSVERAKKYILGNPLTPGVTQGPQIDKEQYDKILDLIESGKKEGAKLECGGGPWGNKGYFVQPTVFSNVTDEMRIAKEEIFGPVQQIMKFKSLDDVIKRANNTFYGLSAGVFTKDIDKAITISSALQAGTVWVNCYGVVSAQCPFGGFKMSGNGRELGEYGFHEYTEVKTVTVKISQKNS
# ALOX12 inhib: blocks human 12-lipoxygenase activity | P18054 | purified 12-hLO, xylenol orange hydroperoxide absorbance | Potency, µM (series often up to 57.1 µM), for inactives: at the top dose activity change, negative = inhibition, most hits filed as inhibitors | actives 0.12% (n = 150,000) | AID 1452; further: potency means the concentration at half of the fitted maximal effect; nearly all actives have a fitted effect of over 55% in size
#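 Hydroperoxide output read as Fe(III)-xylenol orange absorbance, 573-to-405 nm ratio, after 30 min reaction with 40 uM arachidonic acid. Enzyme: 150 nM purified human 12hLO, 15 min compound preincubation; 25 mM Hepes pH 7.0, room temperature.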
# IMPase Li inh: membrane-permeable IMPase blocker, potentiated with lithium; AID 1457; Potency, µM (titrated, usually from 59.4 µM), for the others: at the top dose activity, negative = IMPase inhibition, usual class: inhibitors; CHO-M1 cells, IP1 TR-FRET (IP-One), carbachol + lithium; actives 0.35% (n = 210,000);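 further: IP1 builds up when IMPase is blocked and the TR-FRET signal falls; potency means the concentration at half of the fitted maximal effect; plate controls were basal vehicle for no effect and high inhibitor control for full effect; nearly all actives have a fitted effect of over 50% in size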
#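 Steps: plate 2000 CHO-M1 cells per well and culture 16–30 h; add compound and lithium; incubate 30 min, 37C; add d2-IP1 tracer and Eu cryptate anti-IP1 antibody in lysis buffer; read after 10 min at room temperature.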
# Active calls of the source: *; ? = inconclusive; . = not tested or not shown; [ ] = remark or other dose. Unless noted, the call rests on the fitted dose curve; in most records, active means well fitted curve in the direction sought with a large enough effect; inconclusive means small, poorly fitted or top-dose-only effect, or another doubt; inactive means no such curve, though single readings can be large; an effect the other way counts as inactive or inconclusive. Unless noted, on the % scale 0 is the no-effect control and ±100 the full control effect.
SMILES,HPGD block,PNC assembly inh,IMPase inh,ALDH1A1 inh,ALOX12 inhib,IMPase Li inh
CC(=O)Cn1cnc2sc(-c3ccccc3)cc2c1=O,-14%,11,0,-9%,-4%,3%[38.3 µM]
Cc1nc2cnc(N(C)C)nc2n(C)c1=O,?,.,.,?,-3%,3%
COc1ccccc1NC(=O)N(Cc1ccco1)Cc1cc2c(C)ccc(C)c2[nH]c1=O,-13%,28,-10,18µM*,-7%,18%
Cc1ccc(NC(=O)COC(=O)C(NS(=O)(=O)c2ccc(Cl)cc2)C(C)O)c(Br)c1 (centres undefined),1%,?,.,3.5µM*,-8%,3%
Cn1c(=O)c2c(nc(NCc3ccc4c(c3)OCO4)n2Cc2ccccc2F)n(C)c1=O,-7%,57,15,13µM*,-7%,1%[38.3 µM]
CC(C)C(=O)Nc1nnc(CSCc2ccccc2F)s1,-12%,9,5,15%,11%,27%[38.3 µM]
O=C(N/N=C/c1cccs1)c1ccc(NC(=O)c2ccccc2Cl)cc1,.,-30,0,?,2%,.
Cn1c(=O)c2c(nc(SCc3cccnc3)n2Cc2ccc(F)cc2)n(C)c1=O,40µM*,-5,6,?,-9%,21%[38.3 µM]
O=C(CCC(=O)c1cccs1)NC(c1ccccc1)c1ccccc1,-11%,65,2,?,6%,-3%[38.3 µM]
Cc1c(Cl)cccc1NC(=O)Cc1ccc([N+](=O)[O-])cc1,.,.,.,-10%,.,7%
CC(C)c1c(O)ccc2c1CCC1[C@@](C)(C=O)CCC[C@@]21C (some centres undefined),-18%,.,.,-1%,-6%,13%
COC(=O)c1ccc(C(=O)OC)c(NC(=O)c2cnn3c(C(F)F)cc(-c4ccc(C)cc4)nc23)c1,.,.,8,.,.,.
Cc1ccc(/C=N/Nc2cccc3cccnc23)c(O)c1,.,22,5,5%,?,.
CCSc1nnc(NC(=O)CCc2ccc(OC)cc2)s1,-10%,59,.,?,2%,?
Cc1ccccc1OCC(=O)Nc1sc2c(c1C(=O)OC(C)C)CCCC2,.,.,-11,.,.,.
O=c1oc2cc(Oc3c([N+](=O)[O-])cc(C(F)(F)F)cc3[N+](=O)[O-])ccc2c2c1CCCC2,?,46,1,?,-16%,-3%[38.3 µM]
COc1cc(/C=C(/NC(=O)c2ccccc2)C(=O)Nc2ccccc2)c([N+](=O)[O-])cc1OC,-3%,110,-13,-15%,-19%,?
Cc1c(N/C=C(\Cl)C(=O)C(F)(F)F)c(=O)n(-c2ccccc2)n1C,.,.,.,32µM*,.,1%
CCOC(=O)N1CCN(C(=O)CCCn2c(=O)[nH]c3ccccc3c2=O)CC1,-12%,?,2,-2%,-5%,-2%[38.3 µM]
CC(=O)c1ccsc1-c1c(C)cc2oc(=O)cc(-c3ccccc3)c2c1C,40µM*,.,.,?,-3%[0.00818 µM],15%
COc1ccccc1NC(=O)CN1CCN(CC(=O)Nc2ccc3c(c2)OCO3)CC1,-13%,17,9,11µM*,-5%,25%[38.3 µM]
S=C1NCCc2ccccc2C1c1ccccc1Cl (centres undefined),-7%,28,-3,6%,-27%,-4%
S=c1[nH]nc(CSCCOc2ccc(Cl)cc2Cl)o1,.,.,.,0.1µM*,.,.
N#C/C(=C/c1ccc(-c2ccc(Br)cc2)o1)C(=O)NC1CCCCC1,-15%,41,.,1.1µM*,-2%,16%
Cc1ccc(-c2csc(=S)[nH]2)cc1,.,.,.,14µM*,.,7%
C[C@H](NC(=O)N1CCc2nc(-c3ccccc3)c3c(c2C1)CO[C@@H](C)C3)c1ccccc1,-5%,.,.,1%[13.5 µM],1%[11.4 µM],5%
CCN1C(=O)/C(=C/c2cnn(C)c2C)SC1=S,-1%,-10,4,?,1%,25%[38.3 µM]
